# Results taken from PubChem BioAssay.
# Unmarked numbers belong to inactive results. The list shows a part of the results. Activity calls are given as the source filed them.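 How the source made its calls, unless noted: active means inhibition above the mean plus 3 SD of solvent-only control wells, limit set per screening run (cut at about 16% in these data); inactive means the rest.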
# Legend:
# [1] = blockers of IL-6 STAT3 signaling – U3A cells, luciferase, luminescence, confirmation (AID 1265;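 active means inhibition above the hit cutoff computed for the primary STAT3 screen, cut at about 44% in these data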;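 further: 0% = IL-6 plus DMSO and 100% = IL-6 plus nifuroxazide control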); conditions: IL-6 STAT3 luciferase reporter, at 5.7 µM, active compounds read high, cell line lacks STAT1
# [2] = inhibition of TNF-alpha-driven NF-kB transcription – cell-based, HEK293T, luciferase, TNF-alpha stimulus, counter-screen for STAT3 inhibitor project, confirmation (AID 1308;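 active means inhibition above the mean of solvent-only control wells plus 3 SD, cutoff set per campaign, cut at about 13% in these data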;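 further: 0% = TNF-alpha with DMSO and 100% = TNF-alpha with MG high control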); conditions: HEK293T NF-kB luciferase reporter, TNF-alpha induced; at 5.7 µM; active compounds read high
# [3] = inhibition of STAT1-driven transcription – cell-based, NIH 3T3, luciferase luminescence, IFN-gamma, counter-screen for STAT3 inhibitor project, confirmation (AID 1317); conditions: NIH 3T3 STAT1-luciferase reporter, IFN-gamma induced, at 5.7 µM, active compounds read high;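 further: 0% = DMSO with IFN-gamma and 100% = nifuroxazide control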
# [4] = potentiators of IFN-gamma STAT1 reporter activity – cell-based, HTS, luciferase reporter, confirmation (AID 1262;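 active means activation above a set limit carried over from the earlier primary STAT1 screen, cut at about 140% in these data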;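 further: simple ratio to median IFN-gamma plus DMSO wells so 0% means no light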); conditions: NIH 3T3 STAT1-luciferase reporter, IFN-gamma potentiation, luminescence; at 5.7 µM; active compounds read high; 100% = IFN-gamma EC80 alone, no compound
# [5] = enhancement of NF-kB transcriptional signalling – cell-based, HEK293T, luciferase luminescence, TNF-alpha, counter-screen for STAT1 activator project (AID 1306;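 active means activation above the mean of solvent-only control wells plus 3 SD, set per campaign, cut at about 130% in these data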;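 further: TNF-alpha given at a submaximal dose yielding about 80% of full reporter signal; values are well signal over median control so 100% means no change and 0% no light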); conditions: HEK293T NF-kB luciferase reporter, TNF-alpha stimulated, at 5.7 µM, active compounds read high, 100% = TNF-alpha with vehicle only
# [6] = molecular target: Signal transducer and activator of transcription 3 (Homo sapiens) (UniProt P40763); assay: enhancers of IL-6 STAT3 transcription – U3A cells, luciferase, luminescence, counter-screen for STAT1 activator project, confirmation (AID 1316;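 active means activation above the solvent-only control well mean plus 3 SD, set per plate batch, cut at about 110% in these data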;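 further: 0% = no luminescence and 100% = median IL-6 plus DMSO wells; higher means more STAT3 reporter activation so hits are non-selective activators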); conditions: U3A cells STAT3-luciferase reporter, IL-6, luminescence; at 5.7 µM; active compounds read high; 100 = IL-6 alone, no compound effect; cells lack STAT1
# [7] = tested on: DAF-12 nuclear receptor (Heterodera glycines), GAL4-LBD fusion; assay: hgDAF-12 GAL4 fusion reporter activation, retest – cell-based, luminescence, HEK293, GAL4-LBD fusion, confirmation (AID 743050;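 active means mean activation over triplicate wells above the hit cutoff derived from the earlier primary screen, cut at about 11% in these data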;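 further: 0% = DMSO low control and 100% = 2 mM sodium butyrate high control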); conditions: HEK293 GAL4-hgDAF12 luciferase reporter, agonist mode; at 6.8 µM; active compounds read high; percent of butyrate response
# [8] = molecular target: Oxysterols receptor LXR-beta (Homo sapiens) (UniProt P55055); assay: nonspecific reporter activation via LXR – cell-based, luminescence, HEK293, H. glycines campaign, counter-screen for hgDAF-12 agonist project, confirmation (AID 743051;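 active means mean activation of the triplicate above a set limit carried over from the primary screen, none filed active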); conditions: HEK293 Gal4-LXR luciferase reporter, 24 h; at 6.8 µM; active compounds read high
# Chain of Oxysterols receptor LXR-beta (Homo sapiens) (P55055 whole entry, looked up, the tested form may be a part): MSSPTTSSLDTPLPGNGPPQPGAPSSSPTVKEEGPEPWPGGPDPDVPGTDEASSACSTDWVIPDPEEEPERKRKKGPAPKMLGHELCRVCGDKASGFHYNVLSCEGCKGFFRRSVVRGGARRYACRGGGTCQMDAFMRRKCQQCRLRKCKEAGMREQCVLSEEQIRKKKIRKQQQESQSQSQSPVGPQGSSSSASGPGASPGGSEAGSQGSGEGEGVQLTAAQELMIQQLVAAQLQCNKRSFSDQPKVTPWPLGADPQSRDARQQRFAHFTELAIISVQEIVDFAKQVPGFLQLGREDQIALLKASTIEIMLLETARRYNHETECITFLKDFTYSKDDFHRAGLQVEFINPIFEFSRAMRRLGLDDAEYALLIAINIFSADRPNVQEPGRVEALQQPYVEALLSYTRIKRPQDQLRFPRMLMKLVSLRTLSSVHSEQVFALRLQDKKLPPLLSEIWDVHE
# [9] = suppression of KLF5 promoter-driven luciferase – DLD-1 cells, luminescence, confirmation (AID 1834;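 active means inhibition above a set limit taken from the earlier primary screen, cut at about 63% in these data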;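 further: 0% = DMSO wells and 100% = LY294002 at 200 µM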); conditions: DLD-1 KLF5 promoter firefly luciferase reporter, at 4 µM, active compounds read high
# [10] = IEC-6 intestinal cell killing – luminescence, triplicate, cytotoxicity control for KLF5 inhibitor project (AID 1905; in the data active means inhibition above about 23%;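 further: cells exposed to compounds for 48 hours before viability read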); conditions: IEC-6 rat intestinal cells, viability luminescence; at 4 µM; active compounds read high
# [11] = molecular target: Nuclear receptor coactivator 3 (Homo sapiens) (UniProt Q9Y6Q9); assay: NCOA3 GAL4-fusion reporter inhibition – cell-based, luminescence, quadruplicate, confirmation (AID 588792;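 active means mean inhibition over 43.08%, the solvent-only control mean plus 3 SD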;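 further: 0% = DMSO treated cells and 100% = gossypol at 36 µM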); conditions: HEK293 GAL4-SRC3 luciferase reporter, at 3.6 µM, active compounds read high
# Chain of Nuclear receptor coactivator 3 (Homo sapiens) (Q9Y6Q9 whole entry, looked up, the tested form may be a part): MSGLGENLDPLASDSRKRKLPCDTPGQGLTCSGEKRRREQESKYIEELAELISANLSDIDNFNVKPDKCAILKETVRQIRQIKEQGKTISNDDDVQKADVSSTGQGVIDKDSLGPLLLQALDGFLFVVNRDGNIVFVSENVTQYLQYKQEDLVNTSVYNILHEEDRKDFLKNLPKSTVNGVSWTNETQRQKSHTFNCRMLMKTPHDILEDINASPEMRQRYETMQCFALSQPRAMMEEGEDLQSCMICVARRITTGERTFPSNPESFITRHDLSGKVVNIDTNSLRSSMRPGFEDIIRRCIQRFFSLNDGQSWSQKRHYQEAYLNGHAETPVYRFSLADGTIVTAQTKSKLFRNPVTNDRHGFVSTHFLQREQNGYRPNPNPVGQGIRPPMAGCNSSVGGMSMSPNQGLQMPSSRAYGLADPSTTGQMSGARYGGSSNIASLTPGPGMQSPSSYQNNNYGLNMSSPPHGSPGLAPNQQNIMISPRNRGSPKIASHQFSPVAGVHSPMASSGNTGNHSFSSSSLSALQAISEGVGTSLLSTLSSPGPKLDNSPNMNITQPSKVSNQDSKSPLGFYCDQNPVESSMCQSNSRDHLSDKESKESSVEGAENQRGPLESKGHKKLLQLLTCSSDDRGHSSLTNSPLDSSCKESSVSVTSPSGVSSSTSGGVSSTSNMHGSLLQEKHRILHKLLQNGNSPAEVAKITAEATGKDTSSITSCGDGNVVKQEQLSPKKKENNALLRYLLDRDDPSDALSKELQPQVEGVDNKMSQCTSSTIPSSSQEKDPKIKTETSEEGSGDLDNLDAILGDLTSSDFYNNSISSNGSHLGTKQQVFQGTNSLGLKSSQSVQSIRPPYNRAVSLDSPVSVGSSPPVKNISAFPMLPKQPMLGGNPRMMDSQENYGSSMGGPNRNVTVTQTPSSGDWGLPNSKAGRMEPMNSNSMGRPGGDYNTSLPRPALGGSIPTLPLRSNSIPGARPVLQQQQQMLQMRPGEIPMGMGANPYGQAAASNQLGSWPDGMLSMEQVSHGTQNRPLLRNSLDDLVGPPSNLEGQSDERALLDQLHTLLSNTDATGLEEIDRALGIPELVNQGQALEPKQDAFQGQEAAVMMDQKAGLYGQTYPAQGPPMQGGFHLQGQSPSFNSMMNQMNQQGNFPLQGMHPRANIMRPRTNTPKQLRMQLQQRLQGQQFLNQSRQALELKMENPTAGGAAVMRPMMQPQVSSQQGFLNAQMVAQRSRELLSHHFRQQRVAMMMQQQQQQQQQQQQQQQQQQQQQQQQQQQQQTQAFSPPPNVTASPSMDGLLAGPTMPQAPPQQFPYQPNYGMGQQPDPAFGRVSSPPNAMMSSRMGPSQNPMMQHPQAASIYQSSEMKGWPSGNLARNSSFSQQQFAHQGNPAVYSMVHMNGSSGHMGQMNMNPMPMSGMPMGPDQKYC
# [12] = tested on: transactivating tegument protein VP16 (Human herpesvirus 1), Gal4-VP16 luciferase reporter; assay: repression of VP16-driven luciferase reporter – cell-based, luminescence, high throughput, counter-screen for SRC3 inhibitor project (AID 588794; in the data active means inhibition above about 30%); conditions: mammalian cells, at 3.6 µM, active compounds read high
# [13] = molecular target: Photoreceptor-specific nuclear receptor (Homo sapiens) (UniProt Q9Y5X4); assay: retest of NR2E3-NCOR disrupting agonists – cell-based, luminescence, CHO-S two-hybrid, confirmation (AID 624378;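 active means average inhibition above a cutoff equal to the mean inhibition of all tested compounds plus one SD, cut at about 70% in these data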;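 further: 0% = DMSO in NR2E3 cells and 100% = DMSO in cells lacking NR2E3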); conditions: CHO-S mammalian two-hybrid NR2E3-NCOR, luciferase luminescence; at 3.98 µM; active compounds read high
# Chain of Photoreceptor-specific nuclear receptor (Homo sapiens) (Q9Y5X4 whole entry, looked up): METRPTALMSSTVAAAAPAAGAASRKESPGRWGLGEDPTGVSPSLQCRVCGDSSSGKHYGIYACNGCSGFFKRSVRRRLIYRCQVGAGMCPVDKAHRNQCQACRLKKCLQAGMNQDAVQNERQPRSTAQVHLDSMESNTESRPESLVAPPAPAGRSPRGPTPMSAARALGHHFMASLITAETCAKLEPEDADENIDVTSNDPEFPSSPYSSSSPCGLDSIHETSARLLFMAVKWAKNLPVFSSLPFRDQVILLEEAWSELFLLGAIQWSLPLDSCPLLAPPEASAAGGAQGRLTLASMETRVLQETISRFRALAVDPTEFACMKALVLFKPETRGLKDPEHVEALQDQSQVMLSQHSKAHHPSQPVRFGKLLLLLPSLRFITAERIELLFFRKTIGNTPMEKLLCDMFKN
# [14] = nonselective effects on VP16 transactivation – cell-based, luminescence, CHO-S, high throughput, counter-screen for NR2E3 agonist project, confirmation (AID 624379;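 active means mean inhibition above a cutoff equal to the average over all tested compounds plus one standard deviation, cut at about 70% in these data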;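 further: 0% = DMSO with VP16-transfected cells and 100% = DMSO with cells lacking VP16; higher means less reporter light so more repression of VP16 activity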); conditions: CHO-S GAL4-VP16 luciferase reporter, at 3.98 µM, active compounds read high
# [15] = StAR promoter reporter inhibitors, counter-screen for LRH-1 inverse agonist project, cell-based, luminescence, high throughput (AID 651611; in the data active means inhibition above about 28%); conditions: StAR promoter luciferase reporter counterscreen, at 3.6 µM, active compounds read high
# [16] = molecular target: Nuclear receptor subfamily 5 group A member 2 (Homo sapiens) (UniProt O00482); assay: NR5A2 activity suppression in reporter cells – cell-based, luminescence, confirmation (AID 651613; in the data active means inhibition above about 42%;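 further: HEK293T cells co-transfected with LRH-1 and StAR promoter luciferase reporter; 0% = vehicle wells and 100% = parental cells lacking receptor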); conditions: cell-based LRH-1 luciferase reporter, inverse agonism; at 3.6 µM; active compounds read high
# Chain of Nuclear receptor subfamily 5 group A member 2 (Homo sapiens) (O00482 whole entry, looked up): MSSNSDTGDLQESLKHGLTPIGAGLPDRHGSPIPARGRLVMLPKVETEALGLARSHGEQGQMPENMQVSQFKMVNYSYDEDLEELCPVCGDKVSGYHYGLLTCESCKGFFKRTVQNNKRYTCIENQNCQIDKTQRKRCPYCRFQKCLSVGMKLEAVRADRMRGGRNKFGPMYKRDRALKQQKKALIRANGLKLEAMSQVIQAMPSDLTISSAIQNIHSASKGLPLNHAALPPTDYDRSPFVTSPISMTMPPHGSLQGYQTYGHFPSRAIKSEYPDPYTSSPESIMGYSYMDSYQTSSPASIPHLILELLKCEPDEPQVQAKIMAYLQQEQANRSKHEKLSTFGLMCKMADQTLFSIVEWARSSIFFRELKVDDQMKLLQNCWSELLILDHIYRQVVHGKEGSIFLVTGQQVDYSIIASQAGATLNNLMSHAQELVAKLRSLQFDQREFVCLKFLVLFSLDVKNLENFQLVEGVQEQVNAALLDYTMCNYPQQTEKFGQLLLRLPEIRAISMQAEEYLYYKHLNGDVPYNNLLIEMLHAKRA
# [17] = molecular target: Steroidogenic factor 1 (Homo sapiens) (UniProt Q13285); assay: inverse agonism at SF1 nuclear receptor – cell-based, luminescence, high throughput, counter-screen for LRH-1 inverse agonist project (AID 651614; in the data active means inhibition above about 44%;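 further: cells cotransfected with StAR promoter reporter and SF1 expression vector; 0% = vehicle on cells with receptor and 100% = vehicle on cells lacking receptor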); conditions: cell-based SF1 luciferase reporter, at 3.6 µM, active compounds read high
# Chain of Steroidogenic factor 1 (Homo sapiens) (Q13285 whole entry, looked up, the tested form may be a part): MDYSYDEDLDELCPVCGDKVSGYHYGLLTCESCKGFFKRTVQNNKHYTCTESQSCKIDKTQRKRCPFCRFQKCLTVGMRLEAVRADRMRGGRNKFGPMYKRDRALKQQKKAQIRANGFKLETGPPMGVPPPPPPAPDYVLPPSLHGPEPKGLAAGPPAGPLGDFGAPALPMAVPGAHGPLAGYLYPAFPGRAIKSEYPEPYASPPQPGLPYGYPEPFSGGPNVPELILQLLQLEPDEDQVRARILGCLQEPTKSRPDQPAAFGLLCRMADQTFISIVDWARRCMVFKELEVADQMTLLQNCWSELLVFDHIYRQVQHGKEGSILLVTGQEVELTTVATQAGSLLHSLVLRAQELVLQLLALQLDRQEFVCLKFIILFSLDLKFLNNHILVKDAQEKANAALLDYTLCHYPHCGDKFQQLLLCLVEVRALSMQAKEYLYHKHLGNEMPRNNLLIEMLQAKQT
# [18] = compounds suppressing VP16-driven luciferase signal – cell-based, luminescence, high throughput, counter-screen for LRH-1 inverse agonist project (AID 651615; in the data active means inhibition above about 33%); conditions: Gal4-VP16 luciferase reporter cells, at 3.6 µM, active compounds read high
# [19] = molecular target: Insulin-degrading enzyme (Homo sapiens) (UniProt P14735); assay: cellular IDE Abeta-cleavage inhibition – fluorescence polarization, HEK cells, FAbetaB substrate, confirmation (AID 435028;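 active means mean inhibition across triplicate wells above the cutoff set by the earlier primary insulin-degrading enzyme screen, cut at about 16% in these data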;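 further: 0% = DMSO wells and 100% = 60 µM reference IDE inhibitor Ii1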); conditions: at 5.59 µM, active compounds read high
# Chain of Insulin-degrading enzyme (Homo sapiens) (P14735 whole entry, looked up): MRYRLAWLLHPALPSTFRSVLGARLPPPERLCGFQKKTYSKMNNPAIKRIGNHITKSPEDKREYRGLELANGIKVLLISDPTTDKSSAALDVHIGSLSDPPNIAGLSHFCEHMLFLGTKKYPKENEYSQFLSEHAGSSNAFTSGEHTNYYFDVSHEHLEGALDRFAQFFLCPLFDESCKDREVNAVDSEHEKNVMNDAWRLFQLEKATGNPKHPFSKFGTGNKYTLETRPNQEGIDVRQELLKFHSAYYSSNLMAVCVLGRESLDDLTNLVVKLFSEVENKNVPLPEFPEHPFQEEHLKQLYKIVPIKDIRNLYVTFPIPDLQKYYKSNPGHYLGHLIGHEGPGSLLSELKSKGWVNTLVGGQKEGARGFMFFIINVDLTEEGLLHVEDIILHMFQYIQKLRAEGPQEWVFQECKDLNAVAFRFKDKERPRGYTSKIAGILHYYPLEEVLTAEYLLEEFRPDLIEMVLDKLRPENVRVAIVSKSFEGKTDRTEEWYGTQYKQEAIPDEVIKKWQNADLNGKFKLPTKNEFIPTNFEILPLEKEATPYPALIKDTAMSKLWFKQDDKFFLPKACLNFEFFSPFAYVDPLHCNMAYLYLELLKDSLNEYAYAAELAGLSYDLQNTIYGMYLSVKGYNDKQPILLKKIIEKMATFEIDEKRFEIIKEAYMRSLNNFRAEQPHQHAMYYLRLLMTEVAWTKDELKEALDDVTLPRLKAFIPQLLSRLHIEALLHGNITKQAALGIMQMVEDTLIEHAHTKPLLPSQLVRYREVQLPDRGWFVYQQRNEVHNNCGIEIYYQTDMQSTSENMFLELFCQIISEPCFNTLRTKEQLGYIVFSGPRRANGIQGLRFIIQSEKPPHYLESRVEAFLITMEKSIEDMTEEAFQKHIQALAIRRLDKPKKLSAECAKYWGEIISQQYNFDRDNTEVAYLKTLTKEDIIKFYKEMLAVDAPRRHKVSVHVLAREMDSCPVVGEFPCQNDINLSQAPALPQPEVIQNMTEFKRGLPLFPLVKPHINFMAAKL
# [20] = HEK cell viability loss – luminescence, cytotoxicity control for IDE inhibitor project (AID 449730; in the data active means inhibition above about 22%;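 further: 0% = vehicle wells and 100% = reference cytotoxic drug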); conditions: HEK293 cytotoxicity, ATP luminescence; at 5.59 µM; active compounds read high
# [21] = VP16-driven transactivation reporter suppression – cell-based, luminescence, HEK293, counter-screen for COUP-TFII antagonist project (AID 687007; in the data active means inhibition above about 13%); conditions: HEK293 Gal4-VP16 luciferase reporter, at 8.5 µM, active compounds read high
# [22] = molecular target: COUP transcription factor 2 (Homo sapiens) (UniProt P24468); assay: retest of COUP-TFII reporter suppressors – cell-based, luciferase reporter, HEK293, triplicate, confirmation (AID 687008;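 active means mean inhibition over three repeats above a set limit taken from the earlier primary screen, cut at about 38% in these data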;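 further: 100% = cells given the luciferase reporter alone without the COUP-TF2 vector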); conditions: HEK293 NGFI-A luciferase reporter, luminescence; at 8.5 µM; active compounds read high
# Chain of COUP transcription factor 2 (Homo sapiens) (P24468 whole entry, looked up): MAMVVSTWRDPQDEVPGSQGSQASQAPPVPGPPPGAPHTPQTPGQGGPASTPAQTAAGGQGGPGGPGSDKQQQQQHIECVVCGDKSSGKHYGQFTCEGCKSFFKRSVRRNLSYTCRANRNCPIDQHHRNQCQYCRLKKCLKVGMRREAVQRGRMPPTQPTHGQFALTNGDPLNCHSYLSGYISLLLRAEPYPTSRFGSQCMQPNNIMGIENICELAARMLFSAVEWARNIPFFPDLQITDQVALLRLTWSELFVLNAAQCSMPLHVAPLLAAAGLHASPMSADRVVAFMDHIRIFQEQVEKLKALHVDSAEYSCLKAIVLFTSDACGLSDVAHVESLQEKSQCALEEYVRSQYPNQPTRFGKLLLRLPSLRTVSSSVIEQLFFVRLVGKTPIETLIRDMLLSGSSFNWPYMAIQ
# [23] = molecular target: Oxysterols receptor LXR-beta (Homo sapiens) (UniProt P55055); assay: nonspecific reporter activation via LXR – cell-based, luminescence, HEK293, H. contortus campaign, counter-screen for hcDAF-12 agonist project, confirmation (AID 743027;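 active means mean percent activation of the reporter above a cutoff set as the average over tested compounds plus their standard deviation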); conditions: HEK293 Gal4-LXR tk-luc reporter, 24 h, at 6.8 µM, active compounds read high, normalized: DMSO 0%, positive control 100%
# [24] = tested on: Nuclear hormone receptor DAF-12 (Haemonchus contortus); assay: hcDAF-12 luciferase reporter activation, retest – cell-based, luminescence, HEK293, lit1-tk-luc, triplicate, confirmation (AID 743032;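 active means mean activation across triplicate tests above the threshold derived from the earlier primary screen, cut at about 5.5% in these data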;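 further: 0% = DMSO only wells and 100% = 3 µM Δ7-dafachronic acid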); conditions: HEK293 hcDAF-12 lit1-tk-luc reporter, at 6.8 µM, active compounds read high, % of Δ7-dafachronic acid response
structure (smiles),measurement,setting,value
O=C(Nc1ccc(NC(=O)c2cccs2)cn1)c1ccco1,inhibition,[1],20.3%
same,inhibition,[2],-29.5%
same,inhibition,[3],-92.3%
CC(C)C[C@@H](N)c1nnc(SCC(=O)c2ccc(Cl)cc2)o1,inhibition,[1],36.7%
same,inhibition,[2],10.9%
same,inhibition,[3],9.47%
O=C1NC(Nc2nc3ccccc3s2)(C(F)(F)F)C(=O)N1C1CCCCC1 (configuration not stated),inhibition,[1],51.1% (active)
same,inhibition,[2],21.2% (active)
same,inhibition,[3],-9.63%
CC(C)(C)C(=O)c1cnc(Nc2ccccc2)s1,activation (% of control),[4],164% (active)
same,activation (% of control),[5],121%
same,activation (% of control),[6],105%
same,activation,[7],13.6% (active)
same,activation,[8],0.48%
CCOc1cccc(/C=C/c2ccc3ccccc3n2)c1OC(C)=O,inhibition,[1],-2.03%
same,inhibition,[2],-34.1%
same,inhibition,[3],-15.3%
C=CC[n+]1c(-c2ccc(C)cc2)csc1NNC(=O)Nc1ccccc1,inhibition,[1],51.1% (active)
same,inhibition,[2],18.4% (active)
same,inhibition,[3],16.9% (active)
Cc1nc(-c2ccc(NC(=O)c3cccs3)cc2)cs1,inhibition,[1],27.5%
same,inhibition,[2],-26.7%
same,inhibition,[3],-111%
COc1cc(N=Cc2c(O)[nH]c3ccccc23)cc(OC)c1OC,inhibition,[1],49.1% (active)
same,inhibition,[2],27% (active)
same,inhibition,[3],-12%
same,inhibition,[9],76.8% (active)
same,inhibition,[10],19.1%
same,inhibition,[11],28.2%
same,inhibition,[12],1.5%
same,inhibition,[13],73.8% (active)
same,inhibition,[14],58.7%
same,inhibition,[15],61.7% (active)
same,inhibition,[16],54.4% (active)
same,inhibition,[17],69.2% (active)
same,inhibition,[18],25.2%
Cc1cc(NC(=O)c2cc(-c3cccs3)on2)nn1Cc1ccc(Cl)cc1,inhibition,[1],46.6% (active)
same,inhibition,[2],8.43%
same,inhibition,[3],0.57%
OCCn1c(-c2ccccc2)csc1=Nc1ccccc1,inhibition,[1],14%
same,inhibition,[2],-12%
same,inhibition,[3],-20.1%
CC(C)OCCCNc1ncnc2c1[nH]c1ccc(F)cc12,inhibition,[1],78.6% (active)
same,inhibition,[2],33.4% (active)
same,inhibition,[3],31.1% (active)
same,inhibition,[19],17.2% (active)
same,inhibition,[20],75.2% (active)
same,inhibition,[13],96.7% (active)
same,inhibition,[14],81.3% (active)
same,inhibition,[21],-32.6%
same,inhibition,[22],63.3% (active)
Cc1ccc2nc(-c3ccc(NC(=O)c4cccnc4)cc3)oc2c1,inhibition,[1],31.7%
same,inhibition,[2],-25.2%
same,inhibition,[3],-38.3%
COc1ccc(-c2csc(-c3cccs3)n2)cc1OC,activation (% of control),[4],179% (active)
same,activation (% of control),[5],136% (active)
same,activation (% of control),[6],114% (active)
same,activation,[7],9.44%
same,activation,[8],0.79%
CC(=O)c1sc(N/N=C/c2ccc(C(C)C)cc2)nc1C,activation (% of control),[4],187% (active)
same,activation (% of control),[5],133% (active)
same,activation (% of control),[6],110%
same,activation,[7],11.8% (active)
same,activation,[8],0.5%
COc1cccc(/C=C/c2ccc3ccccc3n2)c1OC(C)=O,inhibition,[1],25.2%
same,inhibition,[2],32.1% (active)
same,inhibition,[3],-9.23%
CCCCCc1ccc(-c2ccc(C(=O)O)cc2)nc1,inhibition,[1],22.4%
same,inhibition,[2],-6.17%
same,inhibition,[3],-71.4%
c1ccc(-c2noc(-c3cccs3)n2)nc1,inhibition,[1],27.6%
same,inhibition,[2],-12.9%
same,inhibition,[3],-54.9%
Cc1ccc(-n2ncc3c(N4CCN(c5ccc(F)cc5)CC4)ncnc32)c(C)c1,inhibition,[1],46.6% (active)
same,inhibition,[2],22.4% (active)
same,inhibition,[3],14.9%
O=C(NCCCn1ccnc1)c1cc(-c2ccccc2)on1,activation (% of control),[4],173% (active)
same,activation (% of control),[5],165% (active)
same,activation (% of control),[6],132% (active)
same,activation,[7],57.6% (active)
same,activation,[8],0.27%
Cc1ccc2nc(-c3ccc(NC(=O)CN(C)S(=O)(=O)c4ccccc4)cc3)sc2c1,inhibition,[1],20.1%
same,inhibition,[2],-18.5%
same,inhibition,[3],-90.5%
O=C(Nc1ccc(Cl)cn1)c1ccc2c(c1)OCCO2,inhibition,[1],26.7%
same,inhibition,[2],-3.07%
same,inhibition,[3],-103%
same,activation,[7],13.4% (active)
same,activation,[8],0.89%
CCCOc1ccc(C(=O)NCCc2ccccc2)cc1,inhibition,[1],11.6%
same,inhibition,[2],-7.27%
same,inhibition,[3],-61.1%
same,activation,[23],1.59%
same,activation,[24],7.43% (active)
same,activation,[7],14.1% (active)
same,activation,[8],0.6%
Cc1ccc(NC(=O)CN(C)CC(=O)Nc2cccc(F)c2)cc1[N+](=O)[O-],inhibition,[1],35.9%
same,inhibition,[2],13% (active)
same,inhibition,[3],19.3% (active)
same,inhibition,[13],74.5% (active)
same,inhibition,[14],86.7% (active)
same,inhibition,[21],1.63%
same,inhibition,[22],51.8% (active)
O=C(Nc1ccc(CSc2ccccc2)cc1)c1ccc(CN2CCOCC2)cc1,inhibition,[1],83.7% (active)
same,inhibition,[2],33.3% (active)
same,inhibition,[3],10.4%
same,inhibition,[15],28.7% (active)
same,inhibition,[16],65.5% (active)
same,inhibition,[17],63% (active)
same,inhibition,[18],54.8% (active)
same,inhibition,[21],-2.4%
same,inhibition,[22],65.8% (active)
Cn1c(CN2CCOCC2)nc2cc(NC(=O)c3ccc(Cl)cc3)ccc21,inhibition,[1],65% (active)
same,inhibition,[2],16.1% (active)
same,inhibition,[3],-12%
same,inhibition,[21],-24.2%
same,inhibition,[22],24.5%
CCOc1ccc(-c2nnc(-c3ccco3)o2)cc1,inhibition,[1],43.7% (active)
same,inhibition,[2],13.6% (active)
same,inhibition,[3],-56.6%
same,activation,[7],15.5% (active)
same,activation,[8],0.7%
